This note sets out measurements from PubChem BioAssay (EPA / NIEHS).

Values joined by “and” are separate entries in the source; they are usually repeats but may differ in a detail not shown here. Identical values can stand only once. A structure can be active in one record and inactive in another. Active and inactive are the calls of the source. Rule for the calls: active = hit-call score of the fitted dose curve at least 0.9, where 1 is the maximum; inactive = score below 0.9.

A short description of assay [1]: ATG_GRE_CIS: Attagene CIS-FACTORIAL HepG2 Assay for human Glucocorticoid Response Elements (GRE) (AID 2282947). Particulars: HepG2 GRE cis-reporter, Attagene multiplex mRNA; AC50: actives raise or lower the signal unless noted; outcome: actives raise or lower the signal unless noted. The gist of the method:
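Cells (HepG2) bearing transfected cis-promoter reporter transcription units were treated with chemical for 24 hours. Reporter mRNA was measured via RT-PCR with capillary electrophoresis, and activity was fitted in both directions relative to DMSO.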

Assay [2] in a line: ATG_ISRE_CIS: Attagene CIS-FACTORIAL HepG2 Assay for human Interferon Regulatory Factor 1 (IRF1) binding to an Interferon-Stimulated Response Element (ISRE) (AID 2282948). Conditions: HepG2 ISRE cis-reporter (Attagene), mRNA transcription readout; actives raise or lower the signal. The method in brief:
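Multiplexed mRNA reporter readout in human liver HepG2 cells: cis-element-driven reporters transfected, compound added for 24 h, transcripts amplified, fluorescently labelled and sized by capillary electrophoresis; curve fitting bidirectional against DMSO.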

Assay [3] can be described thus: ATG_M_32_CIS: Attagene CIS-FACTORIAL HepG2 Assay for M32 Transcription Factor (Internal Marker) (AID 2282949).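 Note: background control marker of the multiplexed CIS panel rather than a real target.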 Conditions: HepG2 Attagene cis-factorial M32 reporter, mRNA; actives raise or lower the signal. The gist of the method:
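HepG2 human liver cells transiently transfected with cis-promoter-driven multiple reporter transcription units, dosed 24 h. Reporter mRNA quantified by RT-PCR, FAM-labelled primer extension, HpaI digest and capillary electrophoresis; bidirectional fit versus DMSO baseline.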

A short description of assay [4]: ATG_M_06_CIS: Attagene CIS-FACTORIAL HepG2 Assay for M06 Transcription Factor (Internal Marker) (AID 2282950). Particulars: HepG2 Attagene CIS-FACTORIAL M06 internal marker reporter; actives raise or lower the signal. The method in brief: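 One of many multiplexed endpoints: HepG2 reporter mRNA after 24 h dosing, detected by RT-PCR and capillary electrophoresis fluorescence; gain or loss of signal analysed against DMSO.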

Assay [5] deals with Hypoxia-inducible factor 1-alpha (Homo sapiens) (UniProt Q16665). Description: ATG_HIF1a_CIS: Attagene CIS-FACTORIAL HepG2 Assay for human Hypoxia Inducible Factor 1 (HIF1A) (AID 2282951). Conditions: HepG2 Attagene cis-factorial HIF1a reporter transcription; actives raise or lower the signal. The method in brief:
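In this multiplexed cell assay, HepG2 cells bearing transfected cis reporters are dosed for 24 h and reporter mRNA is read by RT-PCR plus capillary electrophoresis; signal increases and decreases are both scored against DMSO.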

Assay [6] addresses Hepatocyte nuclear factor 6 (Homo sapiens) (UniProt Q9UBC0). Nature of the assay: ATG_HNF6_CIS: Attagene CIS-FACTORIAL HepG2 Assay for human Hepatocyte Nuclear Factor 6 (HNF6) (AID 2282952). Conditions: HepG2 Attagene cis-factorial HNF6 reporter transcription; actives raise or lower the signal. The gist of the method:
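Endogenous transcription factor activity in human HepG2 liver cells was captured through cis-regulated reporter constructs. After 24 h treatment, reporter mRNA was measured by RT-PCR with capillary electrophoresis, and activity was fitted in both directions relative to DMSO.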

Assay [7] deals with Heat shock factor protein 1 (Homo sapiens) (UniProt Q00613). Nature of the assay: ATG_HSE_CIS: Attagene CIS-FACTORIAL HepG2 Assay for human Heat Shock Transcription Factor 1 (HSE) (AID 2282953). Particulars: HepG2 HSE cis-reporter, Attagene RNA transcription; actives raise or lower the signal. The gist of the method:
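Using HepG2 with transfected cis-driven reporter constructs, compound effects on endogenous factor activity are scored as reporter mRNA change at 24 h. Detection: RT-PCR, HpaI digestion, capillary electrophoresis; bidirectional fitting to DMSO.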

Assay [8] in a line: ATG_MRE_CIS: Attagene CIS-FACTORIAL HepG2 Assay for human Metal Responsive Element (MRE) (AID 2282954). Conditions: HepG2 MRE cis-reporter transcription, Attagene multiplex; actives raise or lower the signal. The method in brief: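 Cells were transfected with cis-promoter reporter transcription units, then dosed for 24 h. RNA was reverse-transcribed, amplified, fluorescently labelled and resolved by capillary electrophoresis, and activity was fitted in both directions relative to DMSO.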

Assay [9] can be described thus: ATG_PBREM_CIS: Attagene CIS-FACTORIAL HepG2 Assay for human Phenobarbital-responsive Enhancer Module (PBREM) (AID 2282955). Conditions: HepG2 PBREM cis-reporter, Attagene multiplexed transcription; actives raise or lower the signal. The method in brief: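 After a 24 h incubation with test chemical, transfected HepG2 cells yield total RNA; reporter-specific RT-PCR products are fluorescently labelled, HpaI-digested and resolved by capillary electrophoresis against ROX size standards.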

The target in assay [10] is Paired box protein Pax-6 (Homo sapiens) (UniProt P26367). Nature of the assay: ATG_Pax6_CIS: Attagene CIS-FACTORIAL HepG2 Assay for human Paired Box 6 (PAX6) (AID 2282956). Conditions: HepG2 CIS-FACTORIAL PAX6 reporter transcription, RNA readout; actives raise or lower the signal. The method in brief:
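Fluorescent RT-PCR products separated by capillary electrophoresis report PAX6-linked promoter mRNA in HepG2 cells 24 h post-dose. Curves fitted bidirectionally, DMSO as negative control.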

Chain of Paired box protein Pax-6 (Homo sapiens) (P26367 whole entry, looked up): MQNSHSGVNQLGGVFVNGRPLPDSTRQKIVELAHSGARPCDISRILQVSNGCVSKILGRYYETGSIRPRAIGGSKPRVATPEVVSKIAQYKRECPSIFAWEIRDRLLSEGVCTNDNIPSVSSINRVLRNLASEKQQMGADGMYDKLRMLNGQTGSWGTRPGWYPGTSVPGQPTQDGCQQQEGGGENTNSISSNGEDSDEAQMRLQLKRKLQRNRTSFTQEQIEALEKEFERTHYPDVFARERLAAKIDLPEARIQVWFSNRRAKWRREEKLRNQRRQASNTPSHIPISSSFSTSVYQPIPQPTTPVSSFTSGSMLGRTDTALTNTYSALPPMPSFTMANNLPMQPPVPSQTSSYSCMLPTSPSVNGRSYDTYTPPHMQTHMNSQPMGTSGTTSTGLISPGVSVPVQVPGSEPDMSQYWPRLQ
Chain of Hepatocyte nuclear factor 6 (Homo sapiens) (Q9UBC0 whole entry, looked up): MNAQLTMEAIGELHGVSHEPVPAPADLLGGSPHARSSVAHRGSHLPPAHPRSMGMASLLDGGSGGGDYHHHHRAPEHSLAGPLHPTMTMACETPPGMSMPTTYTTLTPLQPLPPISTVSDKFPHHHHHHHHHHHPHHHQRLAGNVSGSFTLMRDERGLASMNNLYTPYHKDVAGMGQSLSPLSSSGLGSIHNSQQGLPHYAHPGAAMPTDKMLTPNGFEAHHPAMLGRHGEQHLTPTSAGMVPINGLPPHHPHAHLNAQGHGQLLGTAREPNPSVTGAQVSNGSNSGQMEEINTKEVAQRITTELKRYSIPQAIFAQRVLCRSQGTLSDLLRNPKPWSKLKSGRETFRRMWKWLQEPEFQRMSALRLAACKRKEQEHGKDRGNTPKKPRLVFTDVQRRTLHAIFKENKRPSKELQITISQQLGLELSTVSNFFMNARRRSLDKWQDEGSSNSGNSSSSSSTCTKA
Chain of Heat shock factor protein 1 (Homo sapiens) (Q00613 whole entry, looked up): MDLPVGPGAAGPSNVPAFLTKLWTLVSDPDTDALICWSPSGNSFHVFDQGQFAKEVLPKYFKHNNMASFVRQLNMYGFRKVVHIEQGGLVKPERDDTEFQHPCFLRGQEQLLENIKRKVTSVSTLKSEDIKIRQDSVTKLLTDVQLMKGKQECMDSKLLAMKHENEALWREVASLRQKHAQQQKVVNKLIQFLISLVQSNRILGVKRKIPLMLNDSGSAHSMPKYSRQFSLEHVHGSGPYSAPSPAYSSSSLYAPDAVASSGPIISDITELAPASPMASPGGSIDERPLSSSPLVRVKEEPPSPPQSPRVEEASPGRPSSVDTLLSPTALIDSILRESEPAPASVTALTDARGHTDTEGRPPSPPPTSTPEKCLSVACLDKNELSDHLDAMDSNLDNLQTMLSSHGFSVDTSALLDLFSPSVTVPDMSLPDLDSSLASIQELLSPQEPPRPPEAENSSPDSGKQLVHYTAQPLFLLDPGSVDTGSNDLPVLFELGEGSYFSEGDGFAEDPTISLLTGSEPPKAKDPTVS
Chain of Hypoxia-inducible factor 1-alpha (Homo sapiens) (Q16665 whole entry, looked up): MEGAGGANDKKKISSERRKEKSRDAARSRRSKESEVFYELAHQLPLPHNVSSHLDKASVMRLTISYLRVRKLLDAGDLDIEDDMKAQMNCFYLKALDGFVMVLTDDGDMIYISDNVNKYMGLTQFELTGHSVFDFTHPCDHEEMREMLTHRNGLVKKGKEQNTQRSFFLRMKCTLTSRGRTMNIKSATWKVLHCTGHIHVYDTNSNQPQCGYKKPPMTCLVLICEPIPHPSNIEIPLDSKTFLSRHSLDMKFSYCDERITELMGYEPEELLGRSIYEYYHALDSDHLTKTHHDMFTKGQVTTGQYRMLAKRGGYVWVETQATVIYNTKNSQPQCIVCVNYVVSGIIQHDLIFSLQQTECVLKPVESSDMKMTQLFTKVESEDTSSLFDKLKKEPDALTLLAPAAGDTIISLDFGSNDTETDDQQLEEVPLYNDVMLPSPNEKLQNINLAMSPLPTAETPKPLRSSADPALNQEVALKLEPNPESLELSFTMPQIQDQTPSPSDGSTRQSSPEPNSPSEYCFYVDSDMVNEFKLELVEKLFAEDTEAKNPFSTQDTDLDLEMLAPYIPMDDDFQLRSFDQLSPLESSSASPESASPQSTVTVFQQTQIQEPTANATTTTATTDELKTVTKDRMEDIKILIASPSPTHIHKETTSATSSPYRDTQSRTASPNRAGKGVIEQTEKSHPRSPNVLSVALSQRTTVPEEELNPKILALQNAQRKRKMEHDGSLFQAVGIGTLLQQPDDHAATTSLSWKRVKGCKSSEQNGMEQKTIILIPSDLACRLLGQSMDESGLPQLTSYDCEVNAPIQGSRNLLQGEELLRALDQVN

Turning to `O=C1c2ccccc2C(=O)c2c(O)c(O)cc(O)c21`, the result in [1], in assay [2], in [3], in assay [4], in assay [5] and in [6] was inactive. The call in assay [7], in assay [8] and in assay [9] was inactive.

Take `CNNCc1ccc(C(=O)NC(C)C)cc1`: the outcome in assay [1], in [2], in [3], in assay [4], in assay [5] and in [6] was inactive. The outcome in assay [7], in assay [8] and in assay [9] was inactive.

`C[C@]12CC[C@@H]3c4ccc(O)cc4CC[C@H]3[C@@H]1C[C@@H](O)[C@@H]2O`: the molecule was called inactive in [1], in assay [2], in [3], in [4], in assay [5] and in [6]. In addition, the call in [7] and in assay [8] was inactive.

Take `CC(C)(C)C1CCCCC1O` (centres undefined): the call in assay [1], in assay [2], in [3], in [4], in assay [5] and in assay [6] was inactive. The molecule was called inactive in assay [7], in assay [8] and in assay [9].

On to `O=C(CC(=O)C(F)(F)C(F)(F)C(F)(F)F)c1cccs1`, for which, in assay [1], the outcome was “inactive [setting not given]”. The result in assay [2], in assay [3], in [4], in [6], in [7] and in assay [8] was inactive. The outcome in assay [9] and in assay [10] was inactive. Also, the AC50 – broadly, the concentration at which the activity in the assay is half-maximal – is 12.8 µM (active) and 16.5 µM (active) in [5]; 86.8 µM (active) in [7]; 50 µM (active) in assay [8]; 69.7 µM (active) in [9].

With `FCOC(C(F)(F)F)C(F)(F)F`, the result in [1], in [2], in assay [3], in [4], in [5] and in assay [6] was inactive. Besides, the molecule was called inactive in assay [7], in assay [8], in assay [9] and in [10].

For `CC[N+](CC)(CC)Cc1ccccc1`, the outcome in assay [1], in assay [2], in assay [3], in [4], in assay [5] and in [6] was inactive. Further, the call in assay [7], in assay [8] and in assay [9] was inactive.

Regarding `OCCN1CN(CCO)CN(CCO)C1`, the call in assay [1], in [3], in [4], in [5] and in [6] was inactive. Moreover, the AC50 was 159 µM (active) in [2], 178 µM (active) in [7] and 165 µM (active) in [8].

In the case of `Oc1cc2ccccc2cc1O`, the call in [1], in assay [2], in [3], in assay [4], in assay [5] and in assay [6] was inactive. Moreover, the outcome in assay [7], in assay [8], in assay [9] and in assay [10] was inactive.

`O=C(NO)c1ccccc1`: the molecule was called inactive in assay [1], in assay [3], in assay [4], in assay [5], in assay [6] and in [7]. Further, the result in [8] was inactive. In assay [2], the AC50 is 44.4 µM (active) [middle of 4 runs].

As for `CCCCCCC(C)(C)C(=O)O`, the molecule was called inactive in assay [1], in assay [2], in [3], in [4], in [6] and in assay [8]. In addition, the result in assay [9] was inactive. The AC50 in assay [5] was 188 µM (active); in [7] it was 187 µM (active); in assay [10], 164 µM (active).

In the case of `C=COC(=O)C(C)(C)CCCCCC`, the molecule was called inactive in assay [1], in [2], in assay [3], in assay [4], in [6] and in [7]. Also, the call in assay [8], in [9] and in assay [10] was inactive. Also, the AC50 in assay [5] is 130 µM (active).

`Nc1ccn([C@@H]2O[C@H](CO)[C@@H](O)C2O)c(=O)n1` (some centres undefined): the molecule was called inactive in [1], in [2], in assay [3], in [4], in assay [5] and in [6]. The molecule was classed as inactive in [7], in assay [8], in assay [9] and in assay [10].

On to `CCCCCCOC(=O)c1ccc(O)cc1`, for which the outcome in assay [1], in assay [2], in assay [3], in [4] and in [5] was inactive. The AC50 is 52.7 µM (active) in assay [6] and 60.8 µM (active) in assay [7].

Regarding `OCC(F)(F)C(F)(F)C(F)(F)C(F)(F)C(F)(F)C(F)(F)C(F)(F)C(F)(F)C(F)(F)C(F)(F)C(F)(F)F`, the molecule was classed as inactive in assay [1], in [2], in [3], in [4], in assay [5] and in assay [6]. Besides, the result in [7], in assay [8] and in assay [9] was inactive.

As for `CCC(=O)C=Cc1ccc(OC)cc1`, the outcome in assay [1], in [3], in assay [4], in assay [9] and in assay [10] was inactive. Besides, the AC50 in assay [2] was 100 µM (active); in assay [5], 62.7 µM (active); in assay [6], 124 µM (active); in [7], 145 µM (active); in assay [8], 65.4 µM (active).

For the molecule `CCC(C)c1nccnc1OC` (centres undefined), the call in assay [1], in [2], in assay [3], in assay [4], in [5] and in assay [6] was inactive. Further, the result in assay [7], in assay [8], in assay [9] and in assay [10] was inactive.

Take `Nc1cc(Cl)c(-c2cc(Cl)c(N)cc2Cl)cc1Cl`: the molecule was classed as inactive in assay [1], in assay [2], in [3], in assay [4], in assay [5] and in assay [6]. Also, the outcome in [9] and in assay [10] was inactive. Moreover, the AC50 in assay [7] was 18.1 µM (active); in [8] it was 13.2 µM (active).

For the molecule `CC(O)COc1ccccc1` (centres undefined), the molecule was called inactive in [1], in [2], in assay [3], in assay [4], in assay [5] and in [6]. Besides, the call in assay [7], in assay [8], in assay [9] and in assay [10] was inactive.

For `O=P(O)(O)CCC(F)(F)C(F)(F)C(F)(F)C(F)(F)C(F)(F)C(F)(F)C(F)(F)C(F)(F)F`, the result in [1], in assay [2], in assay [3], in [4], in assay [5] and in assay [6] was inactive. Further, the molecule was classed as inactive in assay [7], in assay [8], in assay [9] and in [10].

With `CCN(CC)CC`, the call in assay [1], in [2], in assay [3], in [4], in assay [5] and in assay [6] was inactive. Further, the molecule was called inactive in [7], in assay [8], in assay [9] and in assay [10].

For the molecule `Cc1ccc(N=Nc2c(O)ccc3ccccc23)c(C)c1`, the result in assay [1], in [2], in assay [3], in assay [4], in assay [6] and in assay [8] was inactive. Besides, the result in assay [9] and in [10] was inactive. In addition, the AC50 in assay [5] is 13.2 µM (active); in assay [7], 3.78 µM (active).

`CC(=O)Nc1ccc(S(N)(=O)=O)cc1`: the result in [1], in assay [2], in assay [3], in assay [4], in assay [5] and in [6] was inactive. Moreover, the result in assay [7], in assay [8], in [9] and in [10] was inactive.

For the molecule `CCC(C)c1ccccc1O` (centres undefined), the molecule was classed as inactive in assay [1], in assay [2], in assay [3], in [4], in [5] and in assay [6]. Further, the call in assay [7], in assay [8], in [9] and in assay [10] was inactive.
